Where a name gives a salt, the structure may show the parent alone.
Tests used:
[1] = target: IKZF1 (dCK*-IKZF1 fusion in HEK293FT) (UniProt Q13422); test: inhibition of IKZF1 HTRF signal (DMSO = 0%, pomalidomide 10 uM = 100%); higher = lower IKZF1 protein level; conditions: compound concentration: 5 uM, overnight (~20 h)
Procedure, shortened: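 After overnight treatment at 37 °C with 5 μM compound in single wells, HEK293FT cells (2000/well, 384-well) stably expressing an IKZF1 fusion were lysed for 30 min at room temperature. A commercial HTRF total-IKZF1 antibody kit was incubated with the lysate overnight, and the time-resolved FRET ratio at 665/620 nm was corrected for background. Data are given as percent inhibition of IKZF1 signal relative, on each plate, to vehicle and a reference degrader, set at 0% and 100% respectively.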

[2] = tested on: HEK293FT dCK*-only; test: relative growth in counter assay (no AraC = 100%, AraC + DMSO = 0%); higher = more growth rescue independent of IKZF1; conditions: compound concentration: 5 uM; AraC concentration: 0.3 uM; overnight pretreatment + 4 days AraC
Procedure, shortened: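 Counter assay in HEK293FT cells expressing dCK* alone (300/well, 384-well). Cells received 5 μM compound 2 h after seeding, then after overnight at 37 °C a nucleoside suicide substrate at 0.3 μM plus medium for 4 days. On day 5, Hoechst 33342-stained nuclei were counted by imaging. Relative growth was normalised per plate to wells without suicide substrate (100%) and substrate plus vehicle (0%).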

[3] = tested on: HEK293FT dCK*-IKZF1; test: relative growth recovery (pomalidomide 10 uM = 100%, DMSO = 0%); higher = more growth rescue (IKZF1 fusion degradation); conditions: compound concentration: 5 uM; AraC concentration: 0.3 uM; overnight pretreatment + 4 days AraC
Procedure, shortened: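 Means of duplicates from different days are given for growth recovery, normalised per plate against a reference degrader and vehicle. The reference degrader set the 100% level and vehicle the 0% level. HEK293FT cells stably expressing a deoxycytidine kinase–IKZF1 fusion (300/well, 384-well) received 5 μM compound 2 h after seeding and, after overnight at 37 °C, 0.3 μM of a nucleoside suicide substrate plus medium for 4 days. Nuclei stained with Hoechst 33342 were then counted by whole-well imaging on day 5.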

Chain of IKZF1 (dCK*-IKZF1 fusion in HEK293FT) (Q13422 whole entry, looked up, the tested form may be a part): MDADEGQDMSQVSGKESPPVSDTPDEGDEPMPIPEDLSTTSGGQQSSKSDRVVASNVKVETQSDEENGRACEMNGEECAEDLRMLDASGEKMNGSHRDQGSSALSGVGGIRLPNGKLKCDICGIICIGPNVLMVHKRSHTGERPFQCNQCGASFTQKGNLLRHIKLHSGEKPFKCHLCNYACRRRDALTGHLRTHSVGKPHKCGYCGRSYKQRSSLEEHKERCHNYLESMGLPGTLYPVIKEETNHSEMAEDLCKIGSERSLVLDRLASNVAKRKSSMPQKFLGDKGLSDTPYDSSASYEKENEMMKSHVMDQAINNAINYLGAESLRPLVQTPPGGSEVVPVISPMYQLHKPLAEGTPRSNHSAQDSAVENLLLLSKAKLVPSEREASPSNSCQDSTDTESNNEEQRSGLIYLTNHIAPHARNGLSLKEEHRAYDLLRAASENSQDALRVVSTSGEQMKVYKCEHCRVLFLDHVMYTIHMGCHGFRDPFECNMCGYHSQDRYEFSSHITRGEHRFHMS

SMILES | inhibition of IKZF1 HTRF signal [1] | relative growth in counter assay [2] | relative growth recovery [3]
CCOc1ccc2nc3cc(N)ccc3c(N)c2c1 | -16.3% | -23.6% | -6.36%
COc1cc2ncnc(Nc3ccc(F)c(Cl)c3)c2cc1OCCCCCOCCOCCC(=O)N[C@H](C(=O)N1C[C@H](O)C[C@H]1C(=O)NCc1ccc(-c2scnc2C)cc1)C(C)(C)C [Gefitinib-based PROTAC 3] | 15.5% | 41.4% | 55.5%
CN(C)c1ccc2nc3ccc(N(C)C)cc3[s+]c2c1 | 56.3% | -29.4% | -11.5%
Clc1ccc2c(NCCNc3ccnc4cc(Cl)ccc34)ccnc2c1 | -19.4% | -2.86% | -1.39%
CC(CNC1CCCCC1)OC(=O)c1ccccc1 (configuration not stated) [hexylcaine] | -36.3% | 0.35% | -0.215%
COc1c(C)c2c(c(O)c1C/C=C(\C)CCC(=O)O)C(=O)OC2 | -27.2% | -31.1% | -11.7%
COC(=O)c1c(C)[nH]c(C)c1C(=O)c1ccccc1Cc1ccccc1 | -37.4% | 36.9% | 66.8%
Cc1c(-c2ccccc2F)[nH]c(N)c1C#N | -50.1% | 0.99% | 0.445%
Nc1ccc(-c2nc3ccc(-c4nc5ccc(N)cc5[nH]4)cc3[nH]2)cc1 | 1.33% | -6.2% | -2.58%
FC(F)(F)c1cc(NC(=S)Nc2ccc(Br)cc2-c2nnn[nH]2)cc(C(F)(F)F)c1 | -39% | -37.2% | -1.23%
Nc1ncn([C@H]2C[C@H](O)[C@@H](CO)O2)c(=O)n1 [Decitabine] | 12% | -31.4% | -11.4%
O=C(Nc1cccc(Cl)c1)Nc1ncc(CCNc2ncnc3ccsc23)s1 [SNS-314 methanesulfonate] | -27% | -30.3% | -6.71%
CCN(CC)CCOc1ccccc1C(=O)CCc1ccccc1 [etafenone] | 11% | 2.17% | -1.08%
CC1=C(/C=C/C(C)=C/C=C/C(C)=C/C(=O)Nc2ccc(O)cc2)C(C)(C)CCC1 [Fenretinide] | -30.4% | -13.7% | -1.99%
c1ccc(CNc2nc(NCc3ccccc3)c3ccccc3n2)cc1 | -15.7% | -18.5% | -4.85%
CO[C@H]1/C=C/O[C@@]2(C)Oc3c(C)c(O)c4c(O)c(cc(O)c4c3C2=O)NC(=O)/C(C)=C\C=C\[C@H](C)[C@H](O)[C@@H](C)[C@@H](O)[C@@H](C)[C@H](OC(C)=O)[C@@H]1C [Rifamycin SV Sodium] | -36.7% | 2.23% | 0.23%
COc1ccc(-c2ccc3c(N4CCOCC4)nc(N4C[C@@H](C)O[C@@H](C)C4)nc3n2)cc1CO | 14.5% | -14% | -6.47%
CCS(=O)(=O)N(C)[C@@H]1c2cc(C#N)ccc2OC(C)(C)[C@H]1O.CCS(=O)(=O)N(C)[C@H]1c2cc(C#N)ccc2OC(C)(C)[C@@H]1O (racemic) [chromanol-(+/-)] | -29.6% | 1.25% | 0.645%
CCCOc1ccc2nc(NC(=O)OC)[nH]c2c1 | -18.4% | -15.2% | -2.92%
O=c1c(O)c(-c2ccc(O)c(O)c2)oc2cc(O)cc(O)c12 [quercetin] | -26.2% | -7.53% | -2.98%

SMILES | inhibition of IKZF1 HTRF signal [1] | relative growth in counter assay [2] | relative growth recovery [3]
COC(=O)C1=C(C)NC(C)=C([N+](=O)[O-])C1c1ccccc1C(F)(F)F (racemic) | -43.6% | -7.91% | -0.605%
CC(CN(C)C)CN1c2ccccc2Sc2ccccc21 (configuration not stated) [trimeprazine] | 15.3% | 7.5% | -1.37%
CC[C@H](CO)Nc1nc(NCc2ccc(-c3ccccn3)cc2)c2ncn(C(C)C)c2n1 | 8.26% | -34.5% | -12.2%
CC(C)(C#N)c1ccc(N2C(=O)OCc3cnc4ccc(-c5cnc6ccccc6c5)cc4c32)cc1 | 17.1% | 3.56% | -2.14%
COC(=O)Nc1nc2ccc(C(=O)c3ccccc3)cc2[nH]1 | -12.9% | -32.6% | -10.6%
O=S(=O)(O)CCCS(=O)(=O)O | 17.9% | 1.16% | -1.31%
O=C1c2ccccc2-c2n[nH]c3cccc1c23 [pyrazolanthrone] | -38.5% | -9.29% | -5.03%
c1cc2c(cc1C1CCCCC1)c1c3n2CCNC3CCC1 (configuration not stated) [tetrindole] | -27.2% | -33% | -9.3%
CCC1(O)CC2CN(CCc3c([nH]c4ccccc34)[C@@](C(=O)OC)(c3cc4c(cc3OC)N(C=O)C3[C@]45CCN4CC=C[C@@](CC)([C@@H](OC(C)=O)[C@]3(O)C(=O)OC)[C@H]45)C2)C1 (some centres not stated) [Vincristine sulfate] | -23.3% | -33.7% | -11.8%
COc1cccc2c1C(=O)c1c(O)c3c(c(O)c1C2=O)C[C@@](O)(/C(CO)=N/NC(=O)CCCCCN1C(=O)C=CC1=O)C[C@@H]3O[C@H]1C[C@H](N)[C@H](O)[C@H](C)O1 [Aldoxorubicin] | -9% | -35.5% | -14%
O=C(Nc1cnc(Cl)nc1)c1ccc(F)c(F)c1 | -25.3% | 1.83% | 4.13%
O=C(O)c1ccccc1Nc1ccc(CCc2ccc(Cl)c(Cl)c2)cc1 | -23.6% | 8.33% | 0.125%
COc1ccc(NC(=O)c2ccc(-c3ccc(-c4noc(C)n4)cc3C)cc2)cc1N1CCN(C)CC1 | -35.8% | -19.7% | 1.76%
C[C@H]1O[C@@H](O[C@H]2[C@@H](O)C[C@H](O[C@H]3[C@@H](O)C[C@H](O[C@H]4CC[C@]5(C)C6C[C@@H](O)[C@]7(C)[C@@H](C8=CC(=O)OC8)CC[C@]7(O)C6CC[C@@H]5C4)O[C@@H]3C)O[C@@H]2C)C[C@H](O)[C@@H]1O (some centres not stated) | 68.6% | -34.9% | -12.4%
Cc1cccc(C)c1NC(=O)C[N+](C)(C)C | -41.2% | 0.1% | -1.7%
O=C(OC)C1=C(C)NC(C)=C(C(OCCCN3CCC(C4=CC=CC=C4)(C5=CC=CC=C5)CC3)=O)[C@@H]1[C@]2=CC=CC([N+]([O-])=O)=C2 [dexniguldipine] | -24.7% | -15.1% | -5.83%
CC(=O)c1ccc(S(=O)(=O)NC(=O)NC2CCCCC2)cc1 | -56.1% | 5.07% | 1.03%
NC(=O)Nc1sc(-c2ccc(F)cc2)cc1C(N)=O | -33.5% | -26.8% | -9.27%
[2H]C([2H])([2H])C(O)(CCO[C@@H](C)[C@H]1CC[C@H]2/C(=C/C=C3/C[C@@H](O)C[C@H](O)C3=C)CCC[C@]12C)C([2H])([2H])[2H] [maxacalcitol] | -24.6% | 9.68% | 7.53%
OC1=C(C[C@]([C@](CO)=O)(O)C[C@@H]4O[C@@]5([H])C[C@H](N)[C@H](O)[C@H](C)O5)C4=C(O)C3=C1C(C2=CC=CC(OC)=C2C3=O)=O [doxorubicin] | -9.64% | -35.2% | -13.8%

SMILES | inhibition of IKZF1 HTRF signal [1] | relative growth in counter assay [2] | relative growth recovery [3]
CN1CCC[C@@H]1CCO[C@](C)(c1ccccc1)c1ccc(Cl)cc1 [Clemastine Fumarate] | 6.24% | 4.09% | 2.26%
NC(=O)N1c2ccccc2CC(O)c2ccccc21 (configuration not stated) [licarbazepine] | -28.1% | -2.99% | 0.095%
CN(C)CCCN1c2ccccc2Sc2ccccc21 | -35.6% | 5.27% | -2.24%
Cc1cc(C)nc(NS(=O)(=O)c2ccc(NC(=S)NC(=O)COc3ccc(Br)cc3Cl)cc2)n1 | -36.5% | 0.75% | 1.03%
OCCN1CCN(CCCN2c3ccccc3Sc3ccc(C(F)(F)F)cc32)CC1 [Fluphenazine  HCl] | -52.5% | 15.7% | 5.51%
Nc1c2ccccc2nc2ccccc12 | 58.6% | -34.8% | -14%
Oc1c(Br)cc(Br)c2cccnc12 | 1.09% | -4.45% | -2.54%
COc1cc([C@@H]2c3cc4c(cc3[C@@H](O[C@@H]3O[C@@H]5CO[C@@H](C)O[C@H]5[C@H](O)[C@H]3O)[C@H]3COC(=O)C23)OCO4)cc(OC)c1O (some centres not stated) [Etoposide] | -10.2% | -34.7% | -12.9%
CN(C)c1ccc2c(c1)Sc1cc(N(C)C)ccc1N2.CS(=O)(=O)O [Leucomethylene blue (Mesylate)] | -24.1% | -19.7% | -10.3%
CCSc1ccc2c(c1)N(CCCN1CCN(C)CC1)c1ccccc1S2 [thiethylperazine] | 24.1% | -4.22% | 1.55%
CN(C)c1ccc(C(=C2C=CC(=[N+](C)C)C=C2)c2ccc(N(C)C)cc2)cc1 | -12.9% | -35.1% | -13.1%
CCCCCCCCN=c1ccn(CCCCCCCCCCn2ccc(=NCCCCCCCC)cc2)cc1 [Octenidine Dihydrochloride] | 64.7% | -35.3% | -14.7%
CCc1nc(N)nc(N)c1-c1ccc(Cl)cc1 | 18% | 3.95% | -0.245%
C=C1C(=O)O[C@H]2[C@H]1CC/C(C)=C\CC[C@@]1(C)O[C@@H]21 [Parthenolide ((-)-Parthenolide)] | -18.3% | -33.7% | -11.6%
C/C=C(/C(=C/C)c1ccc(O)cc1)c1ccc(O)cc1 [dienestrol] | -24% | -2.14% | -1.6%
CNCCC(Oc1ccc(C(F)(F)F)cc1)c1ccccc1 (configuration not stated) [Fluoxetine HCl] | -26.7% | -5.41% | 1.15%
O=C(OC)C1=C(C)NC(C)=C(C(OCCCN3CCC(C4=CC=CC=C4)(C5=CC=CC=C5)CC3)=O)[C@H]1[C@]2=CC=CC([N+]([O-])=O)=C2 [niguldipine-(S)-(+)] | -12% | -29.9% | -10.5%
CO[C@@H]1[C@@H](OC2O[C@H](C)[C@@H](O[C@H]3C[C@@](C)(O)[C@@H](O)[C@H](C)O3)[C@H](N(C)C)[C@H]2O)[C@@H](CC=O)C[C@@H](C)[C@@H](O[C@H]2CC[C@H](N(C)C)[C@@H](C)O2)/C=C/C=C/C[C@@H](C)OC(=O)C[C@H]1O (some centres not stated) | -29.9% | -5.7% | 2.43%
CC[C@@]1(O)C(=O)OCc2c1cc1n(c2=O)Cc2c-1nc1cc(F)c(C)c3c1c2[C@@H](N)CC3.CS(=O)(=O)O [Exatecan Mesylate] | -4.98% | -35.8% | -15.4%

Reference: the supplement of paper PMC12340641
